Screening data: PubChem, National Center for Advancing Translational Sciences (NCATS)
MCF10A rereplic – A quantitative high throughput screen for small molecules that induce DNA re-replication in MCF 10a normal breast cells | AID 624296, 2012 | Potency, µM (highest dose often 46.1 µM), for inactives: at the highest dose activity, positive = re-replication, usual class: activators | MCF 10A DNA re-replication, Hoechst nuclear intensity, 48 h | 2.9% of 350,000 active; also: % of control where 0% means no effect; nearly all actives have a fitted effect of over 50% in size
KB-3-1 tox – qHTS assay for MDR1-selective chemotherapeutics: Primary screen using the parental adenocarcinoma cell KB-3-1 | KB-3-1 viability, CellTiter-Glo ATP luminescence, 72 h | Potency, µM (highest dose often 46.1 µM), usual class: cytotoxic | 1.4% of 400,000 active | AID 1347075, 2019; also: % is scaled to controls: 0 for no effect and ±100 for the full control effect; nearly all actives have a fitted effect of over 60% in size
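72 h, 37 °C compound treatment of KB-3-1 parental cells; CellTiter-Glo added, 10 min, luminescence read. Data corrected against DMSO-only plates and normalized before curve fitting.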
HT1080-NT tox – qHTS for induction of synthetic lethality in tumor cells producing 2HG: qHTS for the HT-1080-NT fibrosarcoma cell line; Potency, µM (titrated, usually from 46.1 µM), inactives show at the highest dose activity, negative = less viability, most hits filed as cytotoxic; 1.6% of 360,000 active; HT-1080-NT fibrosarcoma viability, CellTiter-Glo ATP luminescence, 48 h;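 also: NT is the 2HG producing partner of a matched IDH1 knockdown line; 0% = DMSO-treated cells and -100% = media-only wells without cells; nearly all actives have a fitted effect of over 55% in size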
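A 48-hour cytotoxicity screen used HT-1080-NT cells plated 2 hours before compound delivery. ATP-based CellTiter-Glo luminescence measured viability, normalized to DMSO and no-cell controls.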
SW480 rerep – A quantitative high throughput screen for small molecules that induce DNA re-replication in SW480 colon adenocarcinoma cells. AID 624297, 2012. Potency, µM (top dose mostly 46.1 µM), without a hit: at the top dose re-replication activation, usual class: activators. SW480 DNA re-replication, Hoechst DNA content imaging, 48 h. 1.8% of 340,000 active; also: % of control where 0% means no effect; nearly all actives have a fitted effect of over 55% in size
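Quantitative HTS format with DMSO vehicle controls; 48 hr drug incubation at 37 C, then 40 min Hoechst staining and scanning imager measurement at 405 nm excitation.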
HT1080 IDH1KD tx – qHTS for induction of synthetic lethality in tumor cells producing 2HG: qHTS for the HT-1080-IDH1KD cell line; HT-1080 IDH1 knockdown viability, ATP luminescence, 48 h; Potency, µM (top dose mostly 46.1 µM), for the others: at the top dose activity, negative = toxicity, most hits filed as cytotoxic; 2% of 360,000 active; AID 686971, 2013;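 also: 0% = DMSO wells and -100% = cell-free medium wells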
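Assay cells: HT-1080 with IDH1 knockdown, 750 per well, RPMI/5% FBS. Exposure: 48 h at 37 °C following 2 h pre-incubation. Read: CellTiter-Glo luminescence; fitted concentration-response, curve class assigned.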
KB-V1 cytotox – qHTS assay for MDR1-selective chemotherapeutics: Primary screen using the drug-selected MDR subline cells KB-V1; KB-V1 MDR cells viability, CellTiter-Glo, 72 h; 3.4% of 400,000 active; AID 1347076, 2019; Potency, µM (titrated, usually from 46.1 µM), hits mostly cytotoxic; also: % is scaled to controls: 0 for no effect and ±100 for the full control effect; nearly all actives have a fitted effect of over 60% in size
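Following 72 h at 37 degrees C with compound, KB-V1 cell viability was read by CellTiter-Glo luminescence, medium being phenol-red-free DMEM plus 10% FBS; concentration-response parameters came from normalized, curve-fitted qHTS data.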
* = called active by the depositor; i = inactive; ? = inconclusive; / = no result given; [ ] = remark or other dose. A selection: hits, their analogues and other compounds. The true share with any hit is near 7.9%. Calls follow the shape of the dose curve; as a rule, active = well fitted curve in the direction sought with a large enough effect; inconclusive = small, poorly fitted or top-dose-only effect, or another doubt; inactive = no such curve, though single readings can be large; an effect the other way counts as inactive or inconclusive. Potency is read from the fitted curve at half-maximal effect.

SMILES	MCF10A rereplic	KB-3-1 tox	HT1080-NT tox	SW480 rerep	HT1080 IDH1KD tx	KB-V1 cytotox
COc1ccc2nc3c(cc2c1)c(NC(=O)CC(C)C)nn3CC(C)C	7.3µM*	i	1%	8.2µM*	-2%	i
Cc1cc(=O)oc(C)c1C(=O)OC(C(=O)c1ccccc1)c1ccccc1 (stereo not given)	?	i	-3%	4%	-2%	23µM*
Cc1ccc(N(C)S(=O)(=O)c2cccc(C(=O)Nc3ccc(N4CCOCC4)cc3)c2)cc1	18%	?	-1%	7%	-16%	?
O=C(COc1cccc(NC(=O)c2cccs2)c1)c1ccc(F)cc1	?	i	-2%	0%	-12%	7.3µM*
COc1ccc(/C=C/C(=O)c2cc(F)ccc2OC(=O)c2ccccc2)cc1OC	?	?	?	1.3µM*	1.6µM*	?
O=S(=O)(c1ccc(SCc2ccc(Br)cc2)nc1)N1CCCCC1	11%	i	-4%	-16%	-3%	?
CCOc1ccccc1-n1c(SCC(=O)Nc2ccc(CC)cc2)nc2n[nH]c(C)c2c1=N	8.2µM*	18µM*	-9%	-2%	?	?
Cc1ccccc1NC(=O)Nc1nnc([C@@H]2C[C@H](O)[C@@H](CO)O2)s1	/	i	13%	/	7%	i
COc1ccc(-c2sc3cc(OC)ccc3c2-c2ccc(OCCN3CCOCC3)cc2)cc1	3.7µM*	i	?	?	-23%	i
COCCCNC(=O)c1cc2cc(Br)ccc2oc1=O	3%	i	?	-8%	25%	i
O=C(Nc1ccc(S(=O)(=O)N2CCCCCC2)cc1)c1ccc(Br)o1	14%	?	1%	6%	-17%	5.8µM*
O=C(CSc1nnc(COc2cccc3cccnc23)o1)c1ccc(F)cc1	-7%	i	10µM*	-2%	5µM*	i
CC(=O)c1cccc(NC(=O)c2cccc(N3C(=O)c4ccccc4C3=O)c2)c1	13%	i	6%	-7%	-4%	i
Cn1c(Sc2ccc(C(F)(F)F)cc2[N+](=O)[O-])nnc1-c1ccccc1	13%	i	-25%	4%	-11%	21µM*
CCN(C(=O)Cn1ncc2c(=O)oc3ccccc3c21)c1ccccc1F	/	i	/	/	/	i
COC(=O)CC1(C(=O)OC)Oc2ccc(Br)cc2C(=O)N1c1ccc(Br)cc1Cl (stereo not given)	?	?	15µM*	?	15µM*	18µM*
N=c1c(C(=O)NCCc2ccccc2)cc2c(=O)n3ccccc3nc2n1Cc1ccco1	9.2µM*	i	?	18µM*	?	?
COC(=O)C1=C(C)N(c2cc(Cl)cc(Cl)c2)C(=O)C1	18%	?	21µM*	?	?	?
COc1ccc(CC(=O)N2CCc3cc(OC)c(OC)cc3C2COc2ccc(F)cc2)cc1OC (stereo not given)	/	i	/	/	/	i
C/C(=N\Nc1nc(C)cc(-c2ccccc2)n1)c1ccc(C)o1	26%	i	0%	7%	-10%	?
Cc1ccccc1C1=NC(C(F)(F)F)(C(F)(F)F)c2c(n(C)c(=O)n(C)c2=O)N1	8%	?	2%	-7%	-2%	16µM*
CCN1CCN(CC(=O)N2N=C(c3cccs3)CC2c2ccc(OC)c(OC)c2)C(=O)C1=O (stereo not given)	-5%	i	15%	-2%	-3%	i
COc1ccc(OCC(O)CN2CCN(c3ccccc3)CC2)cc1 (stereo not given)	4%	i	17%	2%	10%	i
Cc1ccc(S(=O)(=O)N2CCCCC2CCNC(=O)C(=O)NC2CC2)cc1 (stereo not given)	7%	i	-3%	4%	0%	8.2µM*
